FLuc modulator: counter-screen for miR-21 project: firefly luciferase inhibitors or activators; AID 588342; P08659; purified FLuc, Km substrates, luminescence inhibition; hit rate 6.9% among 360,000; Potency, µM (doses to about 57.5 µM), inactives show at the top dose activity change, negative = inhibition, hits mostly inhibitors;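 note: plate controls were vehicle for no effect and reference inhibitor for full effect; nearly all actives have a fitted effect of over 55% in size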
Target sequence (P08659 whole entry, looked up): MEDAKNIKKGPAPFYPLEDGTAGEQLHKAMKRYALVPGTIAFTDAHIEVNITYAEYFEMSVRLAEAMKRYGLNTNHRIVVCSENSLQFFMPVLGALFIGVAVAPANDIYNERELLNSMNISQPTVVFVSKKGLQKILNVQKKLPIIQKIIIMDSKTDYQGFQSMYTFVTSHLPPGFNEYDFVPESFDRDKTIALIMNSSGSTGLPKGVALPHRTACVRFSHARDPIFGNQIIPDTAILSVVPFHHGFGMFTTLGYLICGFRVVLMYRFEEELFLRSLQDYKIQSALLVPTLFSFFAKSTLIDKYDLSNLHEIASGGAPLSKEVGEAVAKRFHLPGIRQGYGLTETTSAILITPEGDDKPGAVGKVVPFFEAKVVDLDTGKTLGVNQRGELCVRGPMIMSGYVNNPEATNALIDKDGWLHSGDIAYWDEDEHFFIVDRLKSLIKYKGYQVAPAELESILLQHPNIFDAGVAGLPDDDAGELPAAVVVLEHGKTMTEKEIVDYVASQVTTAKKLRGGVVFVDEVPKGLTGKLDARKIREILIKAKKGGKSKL
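Biochemical qHTS of compounds, final roughly 60 µM downward over six points, against 10 nM purified firefly luciferase using Km concentrations of substrates (10 uM D-luciferin, 10 uM ATP) in Tris acetate pH 7.5 buffer; luminescence output.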
Rab9 promoter act: Rab9 promoter activation; Huh7 Rab9 promoter-luciferase reporter, luminescence, 24 h; Potency, µM (series often up to 9.22 µM), for inactives: top-dose activation, negative = inhibition, hits mostly activators; hit rate 2.8% among 320,000; note: % of control where 0% means no effect; nearly all actives have a fitted effect of over 60% in size
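Cells were plated at 1500 per well in reduced-serum medium with 10% FBS and left 2 h. Compound in DMSO was then added for 24 h at 37 °C. Reporter signal was read by luminescence after 10 min with luciferase detection reagent.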
ELG1 genotoxic: genotoxicity induction in ELG1-luciferase HEK293T cells. HEK293T ELG1-luciferase reporter, luminescence, 16 h. Potency, µM (titrated, usually from 46 µM), for inactives: at the highest dose activity change, positive = activation, usual class: activators. hit rate 1.3% among 330,000; note: % of control where 0% means no effect; nearly all actives have a fitted effect of over 60% in size
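HEK293T cells expressing luciferase-tagged ELG1 were treated with compound or DMSO for 16 hr at 37°C. Luciferase activity was then read after 30 min with ONE-Glo at room temperature; rising signal flags genetic stress.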
NPC1 prom act: activates the NPC1 promoter; Potency, µM (doses to about 9.22 µM), inactives show at the highest dose activation, most hits filed as activators; hit rate 2.4% among 320,000; Huh7 NPC1 promoter luciferase reporter, 24 h; note: % of control where 0% means no effect; nearly all actives have a fitted effect of over 60% in size
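In 1536-well qHTS, Huh7 cells harboring an NPC1 promoter–luciferase construct received compound for 24 h; activation was quantified by luminescence following luciferase reagent addition.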
KinaseGlo FLuc: counter-screen: inhibitors of Kinase-Glo firefly luciferase; AID 1379; hit rate 0.28% among 200,000; Potency, µM (series often up to 38.3 µM), for inactives: top-dose activity change, negative = inhibition, actives largely listed as inhibitors; Kinase-Glo luciferase, ATP luminescence, 8 min; note: % is set by controls: 0 for no effect and ±100 for the full control effect; nearly all actives have a fitted effect of over 60% in size
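Recombinant Kinase-Glo luciferase, 10 uM ATP (linear range), luciferin; imidazole pH 7.2 / KCl / MgCl2 / Tween / BSA buffer; 8 min RT; luminescence.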
SMN2 splice up: increases expression of the SMN2 splice variant; AID 1458; hit rate 2.8% among 210,000; Potency, µM (titrated, usually from 46.1 µM), for the others: at the top dose activity change, positive = activation, most hits filed as activators; HEK293 SMN2-luciferase splicing reporter, luminescence, 30-36 h; note: % of control where 0% means no effect; nearly all actives have a fitted effect of over 55% in size
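HEK293 cells carry an SMN2 minigene-luciferase reporter in which exon 7 inclusion puts luciferase in frame. Cells were seeded at 2000 cells/well, attached for 10-12 hours, then exposed to compounds for 30-36 hours at 37C before ONE-Glo luminescence.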
Numbers without * were called inactive; ? = inconclusive; . = no result given; ! = not confirmed by another sample. Compounds with a hit are over-represented: about 7.5% of the library has one in this group of screens. Calls come from the whole dose curve; as a rule, active = well fitted curve in the direction sought with a large enough effect; inconclusive = small, poorly fitted or top-dose-only effect, or another doubt; inactive = no such curve, though single readings can be large; an effect the other way counts as inactive or inconclusive. Potency is the fitted concentration of half-maximal effect.

SMILES | FLuc modulator | Rab9 promoter act | ELG1 genotoxic | NPC1 prom act | KinaseGlo FLuc | SMN2 splice up
CCOC(=O)c1c(C)n(-c2ccccc2)c2ccc(OC(=O)c3cc(OC)cc(OC)c3)cc12 | -11% | . | . | . | . | 2%
COCC(=O)N1CCC2(CCCN(c3ccccn3)C2)CC1 | . | . | . | . | -1% | -4%
COc1ccc(C(=O)N/N=C(/C)c2cccc(NC(=O)c3ccccc3F)c2)cc1 | 3.8µM* | 24% | 6% | ? | . | .
CCCOc1ccc(NC(=O)C2CC(=O)N/C(=N/N=C(\C)CCc3ccc4c(c3)OCO4)S2)cc1 (stereo not given) | -1% | -5% | -1% | 0% | 0% | -1%
CC(=O)N/N=C(/C)c1ccc(NC(=O)c2csc(C)c2C)cc1 | 11µM* | 1.4µM* | 12µM* | 2.8µM* | . | .
Cc1ccc(C)c(NC(=O)c2cc(-c3cc(C)c(C)cc3O)n[nH]2)c1 | ? | 3.5µM* | ? | ? | . | .
CC(NC(=O)c1ccco1)c1nc(-c2ccc(C(C)(C)C)cc2)no1 (stereo not given) | 17µM* | 0% | -1% | 8% | . | .
CCC(=O)N1CCN(c2nc3ccccc3s2)CC1 | 17µM* | 3.2µM* | 6% | ? | -4% | 2%
COc1ccc(-c2csc(Nc3cccc(C)n3)n2)cc1 | 2.7µM* | 0.89µM* | 4.6µM* | 0.89µM* | . | .
Cc1cccc(NC(=O)C2CCCN(S(=O)(=O)c3ccc(Br)s3)C2)c1 (stereo not given) | -1% | . | . | . | . | -19%
O=C(Nc1nc2c(s1)CCc1ccccc1-2)c1cccs1 | 13µM* | ? | 9% | ? | 1% | 9%
CC1=Nc2ccccc2/C1=C\c1nc(-c2ccccc2)oc1O | 17µM* | 2% | 1% | 1% | -2% | -12%
COc1cc(C(=O)OC(C)CN2CCCCC2)cc(OC)c1OC (stereo not given) | 0% | 5% | 0% | -5% | . | .
CCc1cc(C(=O)N2CCN(C(=O)c3ccccc3)CC2)sc1C | -3% | -4% | 0% | -2% | . | .
Cc1ccc2nc(Nc3cccc(C(F)(F)F)c3)c3nnnn3c2c1 | 4% | . | . | . | . | .
Oc1[nH]c2ccccc2c1N=Nc1ccccc1F | ? | ? | ? | ? | -3% | 22µM*
CCOC(=O)C1CCCN(C(=S)NC2CCCC2)C1 (stereo not given) | 1% | 0% | -6% | -3% | -1% | -2%
CC(C)(C)C(=O)COC(=O)c1cccc(NC(=O)c2ccco2)c1 | ? | 5% | 11% | 4% | 1% | ?
COc1cc(SC)ccc1C(=O)NCCOc1c(C)cc(C)cc1C | 3% | -15% | -3% | 1% | . | .
Cc1ccc(CCNC(=O)CNC(=O)c2cccs2)cc1 | 6% | -1% | 2% | -4% | 0% | 3%
COc1ccccc1N1CCN(C(=O)c2cc(-c3cccc(Cl)c3)on2)CC1 | 5% | 0% | -2% | 0% | -3% | -12%
O=C(COC(=O)Cc1c(Cl)cccc1Cl)NC1CCCC1 | . | . | 2% | . | . | .
COC(=O)/C=C/c1ccc2c(c1)OCO2 | ? | -3% | 7% | -2% | -11% | 17%
COc1ccc(OC)c(NC(=O)CSc2nc3ccccc3c(=O)n2CCNC(C)=O)c1 | -1% | -2% | 0% | -2% | 1% | -5%
Cc1nc(-c2ccc(C(=O)Nc3cccc(F)c3)cc2)cs1 | 0.27µM* | ? | ? | 0.089µM* | . | .
SMILES | FLuc modulator | Rab9 promoter act | ELG1 genotoxic | NPC1 prom act | KinaseGlo FLuc | SMN2 splice up
Cc1cc(=O)n2[nH]c(-c3ccccc3Cl)cc2n1 | 24µM* | 8% | -1% | 2% | 0% | -14%
CCN1c2ccccc2-c2nc(SCC(=O)Nc3cccc(C)c3C)ncc2S1(=O)=O | 2% | . | . | . | . | .
O=C(NCc1ccc(F)cc1)c1ccccc1OCc1ccccc1 | 1% | 2% | -2% | 0% | 2% | -22%
Cn1ncc2c(Nc3ccc(Cl)cc3)ncnc21 | ? | -1% | 11% | -4% | . | .
CCOc1ccc2nc(NC(=O)Cc3cccs3)sc2c1 | 12µM* | ? | ? | ? | 18% | ?
Cc1ccc(/C=C/c2onc(C)c2S(=O)(=O)N2CCC(C(=O)NCc3ccc(OC(C)C)cc3)CC2)cc1 | 0% | . | . | . | . | .
Cc1csc(NC(=O)CCc2c(C)nc3cc(-c4ccc(Cl)cc4)nn3c2C)n1 | 11µM* | -2% | -15% | 1% | 11% | -83%
O=C(c1ccc2c3n(nc2c1)-c1ccccc1CO3)N1CCOCC1 | 4.8µM* | 1µM* | ? | 1.6µM* | . | .
Cc1cc(Cl)ccc1Oc1ncc(-c2ccc(Cl)cc2)cn1 | -16% | -5% | -7% | -6% | 0% | -24%
Cc1ccccc1OCC(=O)Nc1cccc2nsnc12 | ? | 0% | 17% | -2% | -4% | 29%
CCN(CC)CCSc1nnc2c3cc(F)ccc3n(CC)c2n1 | -6% | . | . | . | . | -2%
CN(C)c1ccc(NC(=O)CCCc2ccccc2)cc1 | 2.4µM* | 1.6µM* | 0.92µM* | 4µM* | -1% | 16µM*
C/C(=N/OC(=O)c1ccccc1Br)c1ccc(C)cc1 | 2.7µM* | 17% | ? | 18% | . | .
CC1CCN(C(=O)CSc2ccc(-c3ccc4c(c3)OCCO4)nn2)CC1 | 11µM* | 14% | -1% | 2% | . | .
N#Cc1cccc(NC(=O)N2CC[C@@]3(CCCN(C(=O)c4ccncc4)C3)C2)c1 | . | . | . | . | -1% | 11%
CC(C)Oc1cccc(C(=O)NC2=NCCS2)c1 | 19µM* | 4µM* | -17% | 3.2µM* | 1% | 5µM*
CC(C)c1ccc(Nc2nc(CC(=O)O)cs2)cc1 | 2.1µM* | 1.4µM* | ? | 1.3µM* | -4% | .
CCc1nc2ccccc2n1CCC(=O)O | 1% | -7% | 2% | -2% | 2% | 1%
COc1ccc(-c2cc3nc(C)n(N)c(=O)c3s2)cc1 | 0.076µM* | 0.0032µM* | ? | 0.079µM* | . | .
CC(C)[C@H](NC(=O)NCc1ccco1)C(=O)O | 1% | 0% | 0% | -1% | -6% | 1%
Cc1ccc(NC(=O)c2c(Cl)n(C)c3ccccc23)cc1 | 3.4µM* | 23% | 11% | ? | -1% | ?
CC(=O)NO | . | . | . | . | -3% | 6%
O=C(N[C@@H](Cc1c[nH]c2ccccc12)C(=O)NC1CC1)c1ccccc1Cl | ? | ? | ? | ? | 0% | 11µM*

Compound activity (PubChem BioAssay)
